# Measured values taken from paper PMC7862700, “An all-to-all approach to the identification of sequence-specific readers for epigenetic DNA modifications on cytosine”.
# Experiments:
# Assay in all cases: DAPPL (digital affinity profiling via proximity ligation, sequencing); 10 mM Tris-HCl pH 7.5, 50 mM NaCl, 1 mM DTT, 4% glycerol, room temperature, 30 min; GST-TFs on glutathione beads, 16-mer random dsDNA library, 0.1% formaldehyde crosslink after washing; high values mean tight binding
# Settings in all cases: protein: recombinant; tags: N-terminal GST; dsDNA, one strand shown
# ETV2 = target: T1, ETV2 (Homo sapiens, UniProt O00321 1-342)
# T1 sequence: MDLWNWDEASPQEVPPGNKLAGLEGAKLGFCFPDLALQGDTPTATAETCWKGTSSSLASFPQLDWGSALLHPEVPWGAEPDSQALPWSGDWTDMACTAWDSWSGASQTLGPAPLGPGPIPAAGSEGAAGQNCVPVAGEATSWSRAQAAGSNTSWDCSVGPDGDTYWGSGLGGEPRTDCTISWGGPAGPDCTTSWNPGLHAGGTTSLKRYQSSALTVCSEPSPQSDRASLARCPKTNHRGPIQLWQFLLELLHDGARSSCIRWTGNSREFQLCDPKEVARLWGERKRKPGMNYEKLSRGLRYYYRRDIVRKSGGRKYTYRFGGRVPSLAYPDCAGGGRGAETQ
# In short: (§1)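 Pools were built from human transcription factors expressed in yeast as GST fusions, captured on glutathione beads and DNA-barcoded, along with a tag-only sample. Incubation with 200 nmole of a 16-mer random double-stranded DNA library lasted 30 min at room temperature in Tris/NaCl/DTT/glycerol buffer, and was followed by washing, 0.1% formaldehyde crosslinking, proximity ligation, PCR amplification and Illumina NextSeq500 sequencing. Binding signal is the quotient of each hexamer's read frequency for a factor and its frequency for the tag-only sample.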
# ELF3 = target: T2, ELF3 (Homo sapiens, UniProt P78545 1-371)
# T2 sequence: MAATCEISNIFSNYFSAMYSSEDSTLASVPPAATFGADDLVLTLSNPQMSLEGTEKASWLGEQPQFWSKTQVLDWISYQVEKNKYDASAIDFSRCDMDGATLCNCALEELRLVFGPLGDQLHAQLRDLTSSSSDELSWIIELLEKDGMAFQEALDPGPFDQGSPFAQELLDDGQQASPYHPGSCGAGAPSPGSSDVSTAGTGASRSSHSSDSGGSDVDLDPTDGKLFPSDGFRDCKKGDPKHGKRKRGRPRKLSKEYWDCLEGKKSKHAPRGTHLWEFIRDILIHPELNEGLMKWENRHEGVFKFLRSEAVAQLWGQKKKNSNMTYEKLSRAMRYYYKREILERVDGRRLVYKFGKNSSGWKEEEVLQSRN
# In short: as §1
# ETV1 = ETV1 (Homo sapiens, UniProt P50549 1-477)
# In short: as §1
# ERF = target: T3, ERF (Homo sapiens, UniProt P50548 1-548)
# T3 sequence: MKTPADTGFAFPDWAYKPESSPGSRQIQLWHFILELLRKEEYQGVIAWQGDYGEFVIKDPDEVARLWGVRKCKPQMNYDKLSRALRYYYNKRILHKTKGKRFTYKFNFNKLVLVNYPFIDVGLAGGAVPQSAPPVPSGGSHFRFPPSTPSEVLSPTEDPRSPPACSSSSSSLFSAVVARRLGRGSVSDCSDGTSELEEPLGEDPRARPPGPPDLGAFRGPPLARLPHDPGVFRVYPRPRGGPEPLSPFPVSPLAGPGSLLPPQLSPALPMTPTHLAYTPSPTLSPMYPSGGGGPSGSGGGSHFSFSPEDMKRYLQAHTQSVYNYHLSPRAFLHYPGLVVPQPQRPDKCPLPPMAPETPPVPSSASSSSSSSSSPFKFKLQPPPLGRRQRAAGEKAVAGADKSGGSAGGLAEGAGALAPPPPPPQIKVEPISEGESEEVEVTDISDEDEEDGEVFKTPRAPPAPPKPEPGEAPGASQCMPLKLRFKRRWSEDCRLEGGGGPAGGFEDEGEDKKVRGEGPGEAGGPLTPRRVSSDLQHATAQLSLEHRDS
# In short: as §1
# ETV3L = target: T4, ETV3L (Homo sapiens, UniProt Q6ZN32 1-361)
# T4 sequence: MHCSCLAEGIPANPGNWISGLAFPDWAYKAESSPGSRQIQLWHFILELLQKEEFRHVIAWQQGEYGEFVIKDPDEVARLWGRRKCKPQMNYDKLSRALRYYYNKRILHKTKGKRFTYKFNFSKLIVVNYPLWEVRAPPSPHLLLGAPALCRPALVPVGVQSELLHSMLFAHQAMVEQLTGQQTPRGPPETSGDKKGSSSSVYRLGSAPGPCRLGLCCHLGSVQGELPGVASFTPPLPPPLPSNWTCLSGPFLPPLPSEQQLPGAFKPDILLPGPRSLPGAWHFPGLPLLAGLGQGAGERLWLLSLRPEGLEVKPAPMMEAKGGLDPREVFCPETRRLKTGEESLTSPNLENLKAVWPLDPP
# In short: as §1
# ETS2 = target: T5, ETS2 (Homo sapiens, UniProt P15036 1-469)
# T5 sequence: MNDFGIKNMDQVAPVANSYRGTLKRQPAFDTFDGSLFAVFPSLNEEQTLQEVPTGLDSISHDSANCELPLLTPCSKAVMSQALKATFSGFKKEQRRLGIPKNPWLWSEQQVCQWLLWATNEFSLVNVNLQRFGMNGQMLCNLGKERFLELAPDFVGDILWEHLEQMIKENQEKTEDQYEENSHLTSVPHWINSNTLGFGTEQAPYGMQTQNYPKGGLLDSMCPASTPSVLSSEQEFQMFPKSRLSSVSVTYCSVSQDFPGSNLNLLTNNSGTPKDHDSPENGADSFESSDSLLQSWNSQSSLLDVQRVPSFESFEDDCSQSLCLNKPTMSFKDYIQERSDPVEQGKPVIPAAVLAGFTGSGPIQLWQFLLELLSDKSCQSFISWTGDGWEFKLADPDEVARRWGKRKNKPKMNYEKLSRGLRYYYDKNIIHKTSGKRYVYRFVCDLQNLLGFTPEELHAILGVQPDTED
# In short: as §1
# SPDEF = target: T6, SPDEF (Homo sapiens, UniProt O95238 1-335)
# T6 sequence: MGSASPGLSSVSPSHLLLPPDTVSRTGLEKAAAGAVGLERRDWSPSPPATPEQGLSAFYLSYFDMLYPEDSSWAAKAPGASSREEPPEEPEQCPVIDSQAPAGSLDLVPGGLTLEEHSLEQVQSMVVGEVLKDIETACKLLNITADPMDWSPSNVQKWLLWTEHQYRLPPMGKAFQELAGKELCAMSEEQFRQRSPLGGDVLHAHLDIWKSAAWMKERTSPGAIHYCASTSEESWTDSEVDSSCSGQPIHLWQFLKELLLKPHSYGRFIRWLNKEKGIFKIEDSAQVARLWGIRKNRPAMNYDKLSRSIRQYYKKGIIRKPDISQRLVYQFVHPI
# In short: as §1
# ETV7 = target: T7, ETV7 (Homo sapiens, UniProt Q9Y603 1-341)
# T7 sequence: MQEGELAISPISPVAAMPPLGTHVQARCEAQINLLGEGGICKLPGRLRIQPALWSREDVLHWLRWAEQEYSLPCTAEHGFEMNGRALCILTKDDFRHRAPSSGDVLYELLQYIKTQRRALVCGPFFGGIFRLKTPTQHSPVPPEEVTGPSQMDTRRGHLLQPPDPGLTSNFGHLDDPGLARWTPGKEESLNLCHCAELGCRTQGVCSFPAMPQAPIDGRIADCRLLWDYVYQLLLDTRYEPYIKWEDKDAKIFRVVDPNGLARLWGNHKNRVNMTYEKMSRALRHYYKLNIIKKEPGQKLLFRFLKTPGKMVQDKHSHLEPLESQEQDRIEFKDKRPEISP
# In short: as §1
# ETV3 = target: T8, ETV3 (Homo sapiens, UniProt P41162-2 1-143)
# T8 sequence: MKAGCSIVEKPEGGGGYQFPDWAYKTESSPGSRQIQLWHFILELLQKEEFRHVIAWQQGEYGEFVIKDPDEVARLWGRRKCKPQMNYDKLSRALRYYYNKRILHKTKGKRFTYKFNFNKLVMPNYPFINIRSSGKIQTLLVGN
# In short: as §1
# ETV6 = ETV6 (Homo sapiens, UniProt P41212 1-452)
# In short: as §1
# ETV1, sequence (P50549 whole entry): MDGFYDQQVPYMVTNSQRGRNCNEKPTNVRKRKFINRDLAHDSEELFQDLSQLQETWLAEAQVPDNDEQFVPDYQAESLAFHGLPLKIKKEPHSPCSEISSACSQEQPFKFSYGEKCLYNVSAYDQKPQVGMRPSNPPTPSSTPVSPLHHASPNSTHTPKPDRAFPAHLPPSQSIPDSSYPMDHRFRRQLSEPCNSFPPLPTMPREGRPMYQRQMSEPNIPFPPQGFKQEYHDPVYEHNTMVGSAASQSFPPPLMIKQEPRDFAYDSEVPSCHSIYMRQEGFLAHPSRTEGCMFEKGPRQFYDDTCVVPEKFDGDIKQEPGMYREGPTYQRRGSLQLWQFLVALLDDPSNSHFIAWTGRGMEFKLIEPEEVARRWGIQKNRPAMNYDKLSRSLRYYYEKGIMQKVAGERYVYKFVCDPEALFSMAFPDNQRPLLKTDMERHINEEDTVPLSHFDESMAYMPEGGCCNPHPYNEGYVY
# ETV6, sequence (P41212 whole entry): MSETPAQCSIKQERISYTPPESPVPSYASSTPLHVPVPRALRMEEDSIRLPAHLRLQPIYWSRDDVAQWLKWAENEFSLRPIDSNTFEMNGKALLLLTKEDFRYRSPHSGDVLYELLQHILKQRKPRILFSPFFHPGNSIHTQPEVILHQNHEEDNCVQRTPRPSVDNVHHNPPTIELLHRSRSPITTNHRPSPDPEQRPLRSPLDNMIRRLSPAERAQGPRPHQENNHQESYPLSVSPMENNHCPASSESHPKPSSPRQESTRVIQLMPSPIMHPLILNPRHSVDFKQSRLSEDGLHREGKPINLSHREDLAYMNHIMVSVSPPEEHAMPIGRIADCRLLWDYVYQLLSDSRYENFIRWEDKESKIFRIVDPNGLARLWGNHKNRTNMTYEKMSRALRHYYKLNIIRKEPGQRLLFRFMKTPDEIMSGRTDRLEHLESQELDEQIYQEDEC
sequence,measurement,setting,value
TCATGT,binding signal,ETV2,"1.15 fold enrichment (6-mer frequency, TF over GST control)"
same,binding signal,ELF3,"1.04 fold enrichment (6-mer frequency, TF over GST control)"
same,binding signal,ETV1,"1.27 fold enrichment (6-mer frequency, TF over GST control)"
same,binding signal,ERF,"1.13 fold enrichment (6-mer frequency, TF over GST control)"
same,binding signal,ETV3L,"1.15 fold enrichment (6-mer frequency, TF over GST control)"
same,binding signal,ETS2,"1.11 fold enrichment (6-mer frequency, TF over GST control)"
same,binding signal,SPDEF,"1.12 fold enrichment (6-mer frequency, TF over GST control)"
same,binding signal,ETV7,"1.15 fold enrichment (6-mer frequency, TF over GST control)"
same,binding signal,ETV3,"1.14 fold enrichment (6-mer frequency, TF over GST control)"
same,binding signal,ETV6,"1.08 fold enrichment (6-mer frequency, TF over GST control)"
